This is an account of results in PubChem BioAssay (Tox21).

Experiment [1] in a line: Nuclear factor erythroid 2-related factor 2/antioxidant responsive element (Nrf2/ARE) small molecule agonists: qHTS cell viability counter screen in human keratinocytes (AID 1919968; active = well fitted curve in the direction sought with a large enough effect in the repeat runs; an effect the other way counts as inactive or inconclusive; note: nearly all actives have a fitted effect of over 55% in size). In outline: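 HaCaT ARE reporter line, 1,500 cells/well; 5 h settle, 37 C/5% CO2; cpd in DMSO pinned; 23 h exposure; CellTiter-Fluor, 1 h; fluorescence.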
Background: Quantitative high-throughput screening tests each substance at several concentrations.

Experiment [2] is described as follows: Nuclear factor erythroid 2-related factor 2/antioxidant responsive element (Nrf2/ARE) small molecule agonists: luciferase reporter gene qHTS assay in human keratinocytes (AID 1919969; note: nearly all actives have a fitted effect of over 35% in size; note: potency is the fitted concentration of half-maximal effect). (Reporter assays use an easily measured gene product as a stand-in for the process of interest.)
In experiment [3] the target is Gonadotropin-releasing hormone receptor (Homo sapiens) (UniProt P30968). Description: Human gonadotropin-releasing hormone receptor (GnRHR) small molecule agonists, calcium flux assay in GnRHR-HEK293 cells (AID 1920063). Note: nearly all actives have a fitted effect of over 35% in size. In outline:
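GnRHR-HEK293, 1500 cells/well, 18 h 37 C/5% CO2; Ca dye 1 h 37 C; cpd pinned (DMSO), agonist mode; kinetic FL 480/540, 3 min, 1 s reads; 15 conc, n=3.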

The target in experiment [4] is KiSS-1 receptor (Homo sapiens) (UniProt Q969F8). Kind of experiment: Human kisspeptin (KISS1R) small molecule agonists, calcium flux assay in KISS1R-HEK293 cells (AID 1920064; active = well fitted curve in the direction sought with a large enough effect in the repeat runs; an effect the other way counts as inactive or inconclusive). In outline: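 Stable human KISS1R HEK293 line; 18 h plating, 37 C/5% CO2; calcium dye 1 h 37 C; compound pin transfer; kinetic fluorescence Ex/Em 480/540, 3 min.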
KiSS-1 receptor (Homo sapiens), sequence (Q969F8 whole entry, looked up): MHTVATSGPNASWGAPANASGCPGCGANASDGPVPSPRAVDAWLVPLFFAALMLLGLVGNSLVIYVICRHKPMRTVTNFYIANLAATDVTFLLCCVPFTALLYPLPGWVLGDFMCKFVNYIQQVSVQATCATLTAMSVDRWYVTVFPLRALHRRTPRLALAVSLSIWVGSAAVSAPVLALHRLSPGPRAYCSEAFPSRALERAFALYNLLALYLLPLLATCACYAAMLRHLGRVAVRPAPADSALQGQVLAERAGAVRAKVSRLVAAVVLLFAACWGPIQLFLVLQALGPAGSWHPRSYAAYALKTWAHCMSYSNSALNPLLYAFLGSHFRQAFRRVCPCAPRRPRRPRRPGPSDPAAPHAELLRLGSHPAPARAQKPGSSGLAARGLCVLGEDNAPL
A short description of experiment [5]: G protein-coupled receptor (GPCR) small molecule agonists, calcium flux assay: HEK293 wild type cell line counter screen (AID 1920065). In outline:
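Kinetic fluorescence at Ex/Em 480/540, recorded every second over 3 min, served as the read-out after compound addition. Each compound was tested at 15 concentrations in triplicate on cells pre-loaded with calcium dye for 1 h.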

The nature of experiment [6]: p53 small molecule agonists, cell-based qHTS assay with human liver microsomes (AID 1963577).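 Note: p53 response element beta-lactamase reporter cells with liver microsomes plus NADPH.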 In outline:
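With metabolic activation: human liver microsomes (0.5 mg/mL final) plus NADPH (0.5 mg/mL final) added alongside compounds to p53RE-bla cells; 16 h 37 C exposure; beta-lactamase read by LiveBLAzer fluorescence.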

Experiment [7] can be described thus: p53 small molecule agonists, cell-based qHTS assay with rat liver microsomes (AID 1963578). The method in brief:
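Metabolic activation by rat liver microsomes and NADPH, each 0.5 mg/mL final, added right after compounds to p53RE-bla reporter cells (4,000/well, plated 5 h earlier). 16 h at 37 C, then LiveBLAzer substrate for 2 h at room temperature in the dark; fluorescence read-out.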

The nature of experiment [8]: p53 small molecule agonists, cell-based qHTS assay with human liver microsomes: qHTS cell viability counter screen (AID 1963579). Note: nearly all actives have a fitted effect of over 45% in size. In outline:
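Metabolic activation used human liver microsomes and NADPH, both 0.5 mg/mL final, over 16 hours at 37 C on p53RE-bla cells (4,000/well). Cytotoxicity measured by CellTiter-Glo luminescence, 30 min at room temperature.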

A short description of experiment [9]: p53 small molecule agonists, cell-based qHTS assay with rat liver microsomes: qHTS cell viability counter screen (AID 1963580). Note: nearly all actives have a fitted effect of over 45% in size. The method in brief:
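Intracellular ATP, by CellTiter-Glo luminescence, defines viability. HCT-116 p53RE-bla cells, 4,000 per well, were compound-treated in the presence of rat liver microsomes and NADPH for 16 h at 37 C.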

Experiment [10] is described as follows: p53 small molecule agonists, cell-based qHTS assay: qHTS cell viability counter screen (AID 1963581). Note: nearly all actives have a fitted effect of over 45% in size. The method in brief:
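HCT-116 p53RE-bla cells, 4,000/well, plated 5 h before compound pin transfer; 16 h at 37 C; bla substrate 2 h RT; then CellTiter-Glo, 30 min RT, luminescence.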

Experiment [11] can be described thus: p53 small molecule agonists, cell-based qHTS assay (AID 1963582; active = well fitted activation curve with a large enough effect in the signal ratio in the repeat runs, not every such curve was filed as active; the % refers to the signal ratio). In outline: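 Reporter line: p53RE-bla. Pre-incubation 5 h, 37 C, 5% CO2; compound (DMSO, pin tool) 16 h, 37 C; B/G FRET substrate 2 h RT; fluorescence intensity read.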
In experiment [12] the target is 5-hydroxytryptamine receptor 2A (Homo sapiens) (UniProt P28223). Description: 5-hydroxytryptamine receptor 2A (HTR2A) small molecule antagonists, cell-based qHTS assay (AID 1963586). Note: nearly all actives have a fitted effect of over 45% in size. In outline: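 Antagonist-mode intracellular calcium assay: DOI (4 nM) added after 5 min compound pre-incubation at room temperature to dye-loaded HTR2A-CHO cells. Fluorescence followed for 3 min, sampled every second.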
5-hydroxytryptamine receptor 2A (Homo sapiens), sequence (P28223 whole entry, looked up): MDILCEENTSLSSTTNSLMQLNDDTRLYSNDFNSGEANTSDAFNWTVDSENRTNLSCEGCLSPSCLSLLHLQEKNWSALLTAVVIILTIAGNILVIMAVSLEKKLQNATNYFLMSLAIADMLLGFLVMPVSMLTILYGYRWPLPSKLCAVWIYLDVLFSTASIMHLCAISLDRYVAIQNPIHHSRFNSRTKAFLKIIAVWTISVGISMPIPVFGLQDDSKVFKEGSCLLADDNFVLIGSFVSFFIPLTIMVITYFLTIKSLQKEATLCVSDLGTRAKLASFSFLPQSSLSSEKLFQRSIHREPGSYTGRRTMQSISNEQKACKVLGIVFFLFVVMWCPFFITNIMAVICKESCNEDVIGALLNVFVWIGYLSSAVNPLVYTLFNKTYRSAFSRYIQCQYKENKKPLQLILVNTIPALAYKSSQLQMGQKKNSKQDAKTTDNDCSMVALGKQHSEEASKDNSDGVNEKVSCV

The target is the same in experiment [13]. Description: 5-hydroxytryptamine receptor 2A (HTR2A) small molecule agonists, cell-based qHTS assay (AID 1963587). Note: nearly all actives have a fitted effect of over 30% in size. In outline: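 Kinetic calcium-flux fluorescence (2 min, 1 sec intervals) after compound addition in agonist mode. HTR2A-CHO cells were cultured 18 h, then dye-loaded 1 h at 37 C.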
Experiment [14] addresses Muscarinic acetylcholine receptor M1 (Homo sapiens) (UniProt P11229). Kind of experiment: Cholinergic receptor muscarinic 1 (CHRM1) small molecule antagonists, cell-based qHTS assay (AID 1963588). Note: nearly all actives have a fitted effect of over 40% in size. In outline: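 CHRM1-CHO calcium-flux assay, antagonist mode. Cells were seeded 18 h, dye-loaded 1 h at 37 C and given compound for 5 min at RT, then acetylcholine was added at 50nM. FDSS fluorescence was read 3 min; 15 concentrations, three runs.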

The target is the same in experiment [15]. Kind of experiment: Cholinergic receptor muscarinic 1 (CHRM1) small molecule agonists, cell-based qHTS assay (AID 1963589). Note: nearly all actives have a fitted effect of over 35% in size. In outline: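 Human M1 in stable CHO line; 18 h plating, 1 h dye load 37 C; cpd added (agonist mode); Ca2+ fluorescence kinetic read, 1 s intervals; 15 conc, 3 runs.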
Experiment [16] can be described thus: cAMP Responsive Elements (CRE) small molecule agonists, cell-based qHTS assay (AID 1963590). In outline: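 HEK 293T CRE-bla, 2,000 cells/well, 18 h preincubation 37 C/5% CO2; cpds (DMSO) pinned, 3 h; LiveBLAzer B/G FRET substrate, 2 h RT.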
The nature of experiment [17]: cAMP Responsive Elements (CRE) small molecule antagonists, cell-based qHTS assay (AID 1963591; active = well fitted inhibition curve with a large enough effect in the signal ratio in the repeat runs, not every such curve was filed as active; the % refers to the signal ratio). The method in brief:
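Beta-lactamase reporter read by FRET substrate (LiveBLAzer B/G) after 2 h at room temperature. CRE-bla HEK293T cells had received compound plus 0.25 uM (final) NKH477 for 3 h at 37 °C.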

In experiment [18] the target is Beta-2 adrenergic receptor (Homo sapiens) (UniProt P07550). Description: Adrenergic beta2 receptor (ADRB2) small molecule antagonists, cell-based qHTS assay (AID 1963592). Note: series mostly up to about 92 µM; nearly all actives have a fitted effect of over 50% in size. The method in brief: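 Cells (CHO, stable ADRB2 overexpression) incubated 18-20hr at 37C; compounds added from DMSO; agonist mix (1nM isoproterenol, 100uM IBMX, 25uM Ro-20-1724) added; 0.5hr RT; d2-cAMP and anti-cAMP-cryptate added; 1hr RT; 665/615 nm read.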
Beta-2 adrenergic receptor (Homo sapiens), sequence (P07550 whole entry, looked up): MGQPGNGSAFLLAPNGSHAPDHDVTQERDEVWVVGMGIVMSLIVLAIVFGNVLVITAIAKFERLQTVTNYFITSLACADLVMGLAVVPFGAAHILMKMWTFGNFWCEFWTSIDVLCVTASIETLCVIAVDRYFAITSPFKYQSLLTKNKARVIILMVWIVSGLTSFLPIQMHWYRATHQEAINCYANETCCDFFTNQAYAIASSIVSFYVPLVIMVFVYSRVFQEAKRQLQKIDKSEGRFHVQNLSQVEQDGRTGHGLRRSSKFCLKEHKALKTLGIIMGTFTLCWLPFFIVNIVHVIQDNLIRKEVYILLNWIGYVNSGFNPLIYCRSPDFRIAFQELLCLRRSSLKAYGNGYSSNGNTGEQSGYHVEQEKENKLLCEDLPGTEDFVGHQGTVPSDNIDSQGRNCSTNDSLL

Experiment [19] deals with D(2) dopamine receptor (Homo sapiens) (UniProt P14416). Kind of experiment: Dopamine D2 receptor (DRD2) small molecule agonists, cell-based qHTS assay (AID 1963594). Note: nearly all actives have a fitted effect of over 35% in size. The method in brief: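 cAMP accumulation in DRD2-HEK293 cells measured by HTRF after 1 h detection; compounds added 10 min before NKH477 (200nM […]) forskolin-analogue stimulation, 30 min at room temperature, with Ro20-1724 present at 0.1 mM final.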
D(2) dopamine receptor (Homo sapiens), sequence (P14416 whole entry, looked up): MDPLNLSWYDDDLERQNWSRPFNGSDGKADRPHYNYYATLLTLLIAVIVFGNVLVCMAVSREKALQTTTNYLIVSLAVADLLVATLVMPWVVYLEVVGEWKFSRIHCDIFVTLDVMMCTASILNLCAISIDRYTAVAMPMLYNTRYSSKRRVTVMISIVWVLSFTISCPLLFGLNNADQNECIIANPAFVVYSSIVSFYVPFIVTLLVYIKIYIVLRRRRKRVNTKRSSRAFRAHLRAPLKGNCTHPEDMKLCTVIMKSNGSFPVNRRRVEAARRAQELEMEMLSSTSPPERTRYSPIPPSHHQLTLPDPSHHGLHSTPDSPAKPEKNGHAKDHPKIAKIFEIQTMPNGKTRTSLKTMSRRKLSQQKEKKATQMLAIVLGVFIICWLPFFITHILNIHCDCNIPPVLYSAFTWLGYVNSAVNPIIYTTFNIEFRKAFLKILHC

Experiment [20] has the same target. Kind of experiment: Dopamine D2 receptor (DRD2) small molecule antagonists, cell-based qHTS assay (AID 1963595; active = well fitted inhibition curve with a large enough effect in the signal ratio in the repeat runs, with a control signal flat; the % refers to the signal ratio). In outline: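 Readout: HTRF cAMP, cAMP-d2 competing with cellular cAMP for anti-cAMP cryptate, read after 1 h. Cells: DRD2-HEK293. Conditions: 0.1 mM Ro20-1724, 12 nM quinpirole, 200 nM NKH477, 30 min RT.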

Molecules are shown by their SMILES. Several values for one entry are separate records, joined by “and”; a condition that tells them apart may be missing. Equal entries are not always repeated. Inconclusive results are not listed. More than one record can exist for a structure, and the calls need not agree. Activity calls are given as the source filed them. Unless noted, calls come from the whole dose curve.

Gonadotropin-releasing hormone receptor (Homo sapiens), sequence (P30968 whole entry, looked up): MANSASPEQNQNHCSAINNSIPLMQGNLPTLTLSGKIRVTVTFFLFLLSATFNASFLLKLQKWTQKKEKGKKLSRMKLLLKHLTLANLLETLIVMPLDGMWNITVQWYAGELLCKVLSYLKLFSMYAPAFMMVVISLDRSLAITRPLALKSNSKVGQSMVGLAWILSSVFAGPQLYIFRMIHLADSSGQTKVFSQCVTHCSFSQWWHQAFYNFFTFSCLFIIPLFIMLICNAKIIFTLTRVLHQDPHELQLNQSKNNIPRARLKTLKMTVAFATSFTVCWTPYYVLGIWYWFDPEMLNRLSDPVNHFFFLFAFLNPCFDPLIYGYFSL
Muscarinic acetylcholine receptor M1 (Homo sapiens), sequence (P11229 whole entry, looked up): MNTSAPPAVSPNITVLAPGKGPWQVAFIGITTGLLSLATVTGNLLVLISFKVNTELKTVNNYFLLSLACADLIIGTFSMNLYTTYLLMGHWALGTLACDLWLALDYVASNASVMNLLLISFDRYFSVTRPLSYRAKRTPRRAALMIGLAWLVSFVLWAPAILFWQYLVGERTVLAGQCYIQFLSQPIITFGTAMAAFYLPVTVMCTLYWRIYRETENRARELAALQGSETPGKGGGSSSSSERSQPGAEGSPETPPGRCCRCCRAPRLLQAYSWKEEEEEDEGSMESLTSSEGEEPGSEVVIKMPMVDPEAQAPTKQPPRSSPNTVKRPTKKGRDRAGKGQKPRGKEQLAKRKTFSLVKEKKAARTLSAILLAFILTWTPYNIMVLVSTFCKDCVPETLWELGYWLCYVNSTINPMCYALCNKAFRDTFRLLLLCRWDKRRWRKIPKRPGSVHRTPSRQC

For `CC(=O)[C@H]1CC[C@H]2[C@@H]3CC[C@H]4C[C@](C)(O)CC[C@]4(C)[C@H]3CC[C@]12C`, the Potency result in [1], in experiment [2], in experiment [3], in experiment [4], in experiment [5] and in experiment [6] was “inactive” in each case. The Potency result in experiment [7], in experiment [8], in [9], in experiment [10], in experiment [11] and in [12] was “inactive” each time. The Potency result in [13], in experiment [14], in [15], in experiment [16], in [17] and in [18] was “inactive” throughout. The Potency entry in experiment [19] was “inactive”.

Consider `COc1ccc(N)cc1`, for which the Potency entry in experiment [1], in experiment [3], in experiment [4], in experiment [5], in [6] and in experiment [7] was “inactive” in each case. The Potency result in [8], in experiment [9], in experiment [10], in experiment [11], in [12] and in [13] was “inactive” in each case. Moreover, the Potency entry in [14], in experiment [15], in experiment [16], in experiment [17], in experiment [18] and in [19] was “inactive” in each case. Moreover, the Potency entry in experiment [20] is “inactive”. Further, the Potency entry in experiment [2] was “inactive and 68 µM (active)”.

`O=C(CCl)c1ccccc1`: the Potency entry in [1], in experiment [3], in experiment [4], in experiment [5], in experiment [6] and in [7] was “inactive” throughout. Further, the Potency entry in [8], in experiment [9], in [10], in experiment [11], in experiment [12] and in experiment [13] was “inactive” in each case. Also, the Potency result in experiment [14], in experiment [15], in experiment [16], in experiment [17], in [18] and in experiment [19] was “inactive” each time. Moreover, the Potency result in experiment [20] was “inactive”. The Potency in experiment [2] was 62 µM (active) and 54.5 µM (active).

`C=C(C)[C@@H]1CC=C(C=O)CC1`: the Potency result in [1], in experiment [2], in experiment [3], in experiment [4], in experiment [5] and in [6] was “inactive” each time. In addition, the Potency result in experiment [7], in experiment [8], in [9], in experiment [10], in experiment [11] and in experiment [12] was “inactive” in each case. Moreover, the Potency entry in experiment [13], in experiment [14], in [15], in experiment [16], in [17] and in [18] was “inactive” each time. Further, the Potency entry in experiment [20] was “inactive”.

Regarding `OCC(Br)CBr` (stereo not drawn), the Potency entry in experiment [1], in experiment [2], in experiment [3], in [4], in experiment [5] and in [6] was “inactive” each time. Further, the Potency entry in experiment [7], in [8], in [9], in experiment [10], in [11] and in [12] was “inactive” in each case. Also, the Potency entry in experiment [13], in experiment [14], in experiment [15], in experiment [16], in experiment [17] and in experiment [18] was “inactive” in each case. Further, the Potency result in [19] and in experiment [20] was “inactive” each time.

Turning to `O=NN1CCCCC1`, the Potency entry in experiment [1], in [2], in experiment [3], in [4], in experiment [5] and in experiment [6] was “inactive” each time. Further, the Potency entry in experiment [7], in [8], in experiment [9], in experiment [10], in experiment [11] and in experiment [12] was “inactive” each time. The Potency entry in [13], in [14], in experiment [15], in experiment [16], in experiment [17] and in experiment [18] was “inactive” each time. In addition, the Potency entry in experiment [19] and in experiment [20] was “inactive” in each case.

As for `O=[N+]([O-])c1cccc(O)c1`, the Potency result in experiment [1], in experiment [2], in experiment [3], in [4], in [5] and in experiment [6] was “inactive” each time. Moreover, the Potency result in experiment [7], in [8], in experiment [9], in experiment [10], in experiment [11] and in experiment [12] was “inactive” in each case. Further, the Potency entry in experiment [13], in [14], in [15], in [16], in [17] and in experiment [18] was “inactive” each time. The Potency entry in [19] and in experiment [20] was “inactive” throughout.
